HCMV antiviral – qHTS Assay for inhibitors of the human cytomegalovirus (HCMV); 4.5% of 410,000 active; AID 1259415, 2018; activity change, negative = inhibition, % at 57.5 µM; HFF cells, HCMV-luciferase reporter, 72 h; active compounds read low; in the data active = activity change below about -60%; inconclusive = no clear call, values can overlap the other calls; inactive = above about -39%
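Cell-based, HFFs, 1000 cells/well, 16 h 37C; cpds in DMSO + HCMV-luc, MOI 1 PFU/cell; 72 h 37C; OneGlo luminescence after 5 min RT; norm. to buffer vs Salinomycin 10uM.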
Marburg entry inh – qHTS for inhibitors of binding or entry into cells for Marburg Virus; Marburg virus pseudotyped entry inhibition, cell reporter; Potency, µM (titrated, usually from 37.8 µM), for the others: top-dose activity change, negative = inhibition, most hits filed as inhibitors; 1.8% of 300,000 active; AID 540276, 2011; calls by dose curve; tested in HEK293 cells; note: potency is the fitted concentration of half-maximal effect
VACV mCherry inh – qHTS for Stage-Specific Inhibitors of Vaccinia Orthopoxvirus: mCherry Reporter Primary qHTS. 0.63% of 310,000 active. AID 720579, 2013. Potency, µM (series often up to 36.5 µM), inactives show top-dose activity change, negative = inhibition, hits mostly inhibitors. Vaccinia virus mCherry reporter infection, fluorescence; calls by dose curve; tested in A549 cells; note: potency is the fitted concentration of half-maximal effect; nearly all actives have a fitted effect of over 35% in size
HCV inh – qHTS Assay for Inhibitors of Hepatitis C Virus (HCV); Huh7.5.1 HCVcc-Cre infection, luciferase reporter, 44 h; Potency, µM (top dose mostly 41.8 µM), for the others: top-dose activity change, negative = inhibition, hits mostly inhibitors; 3.4% of 340,000 active; active = well fitted inhibition curve with a large enough effect; inconclusive = small, poorly fitted or top-dose-only effect, or another doubt; inactive = no such curve, though single readings can be large or run the other way; note: potency is the fitted concentration of half-maximal effect
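Luciferase read-out (15 sec integration) after a 15 min room-temperature substrate step quantifies HCVcc-Cre infection. Cells, 1,000 per well, had compound added 4 h post-plating, then virus at ~0.5 moi, and were cultured 44 h.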
VACV Venus inh – qHTS for Stage-Specific Inhibitors of Vaccinia Orthopoxvirus: Venus Reporter Primary qHTS. Potency, µM (highest dose often 36.5 µM), without a hit: at the top dose activity change, negative = inhibition, actives largely listed as inhibitors. 0.46% of 330,000 active. Vaccinia virus Venus reporter expression, fluorescence; calls by dose curve; tested in A549 cells; note: potency is the fitted concentration of half-maximal effect; nearly all actives have a fitted effect of over 30% in size
LASV entry inh – qHTS for Inhibitors of binding or entry into cells for Lassa Virus | Potency, µM (top dose mostly 37.9 µM), for inactives: at the highest dose activity change, negative = inhibition, usual class: inhibitors | 1.2% of 300,000 active | Lassa virus pseudotype entry inhibition, cell reporter; calls by dose curve; tested in HEK293 cells; note: potency is the fitted concentration of half-maximal effect; nearly all actives have a fitted effect of over 50% in size
* marks the source's active call; other numbers are inactive results; i = inactive; ? = inconclusive; · = no result shown; [ ] = remark or other dose. In the library only some 7.8% were active in any assay of this set; here they are far more common. % is set by controls: 0 for no effect and ±100 for the full control effect.

SMILES	HCMV antiviral	Marburg entry inh	VACV mCherry inh	HCV inh	VACV Venus inh	LASV entry inh
COc1ccc(NS(=O)(=O)c2ccc3oc(SCc4ccc(F)cc4)nc3c2)cc1	-61*	?	?	11µM*	?	?
CN(c1ccc(Cl)cc1)S(=O)(=O)c1nnc(NC(=O)C2CCCCC2)s1	87	·	i	·	-11%	3%[46.1 µM]
Cc1ccc(-c2nc(CSCC(=O)NCCCN3CCOCC3)c(C)o2)cc1	16	-3%	·	16%	·	?
N#CC1=C(N)NC(SCc2ccc(F)cc2)=C(C#N)C12CCCCC2	-26	7.9µM*	·	?	?	?
O=S1(=O)c2c(F)cccc2O[C@@H](COCc2ccccc2)CN1CCc1ccc(F)cc1	-21	·	-17%	10µM*	0%	?
CC(=NNC(=S)N1CCCCC1)c1ccccn1	-98*	·	4.5µM*	·	10µM*	·
Cn1cnc2nc(Cl)nc(Cl)c21	-72*	?	?	32µM*	?	?
COC(=O)C1=C(c2ccc(OC(F)(F)F)cc2)C[C@@H]2CC[C@H]1N2C(=O)N1CCC(C)CC1	-64*	·	-25%	?	?	·
Cc1nnc(NCc2ccc(Cl)cc2)c2c1nnn2Cc1ccc(F)cc1	1	2%[46.1 µM]	-22%	·	-20%	11%[46.1 µM]
Cc1occc1C(=O)Nc1cccc(C(F)(F)F)c1	-11	-13%	·	-27%	·	0%
Cc1ccc(-c2nc(=Nc3ccccc3)sn2-c2ccccc2)cc1	·	·	14µM*	·	?	·
CCCn1c(C)cc(C(=O)CSc2nc3ccccc3c(=O)n2Cc2ccco2)c1C	?	?	-12%	?	-15%	?
Cc1cccc(OCCNc2cc(N3CCOCC3)ccc2[N+](=O)[O-])c1	2	?	?	10µM*	?	16%
O=C(CSc1nc2c([nH]c3ccccc32)c(=O)n1-c1ccccc1F)Nc1ccccc1C(F)(F)F	-89*	·	-2%	·	-22%	?
CCCCNC(=O)c1cc(-c2ccc(OC)cc2)nc2n[nH]c(-c3cccc([N+](=O)[O-])c3)c12	?	·	-23%	·	-14%	-8%[46.1 µM]
O=C1CN(C(=O)c2ccc(S(=O)(=O)N3CCCCC3)cc2)C(c2ccc(F)cc2)c2cc(F)ccc2N1 (centres undefined)	0	?	-21%	·	-19%	-9%[46.1 µM]
Cc1cc(F)ccc1S(=O)(=O)Nc1ccccc1C(=O)Nc1ccccc1-c1nc2ccccc2[nH]1	·	?	?	7.9µM*	?	11µM*
CCOc1cc(NC(=O)c2cccs2)c(OCC)cc1NC(=O)c1ccco1	31	-5%	·	-23%	-14%	0%
COc1ccc(OC)c(NC(=O)CN2C(=O)CCc3cc(S(=O)(=O)N4CCCCC4)ccc32)c1	21	·	1%	·	4%	?
Cc1cccc(NC(=O)c2ccc(F)c(S(=O)(=O)N3CCN(c4ccc(F)cc4)CC3)c2)c1	-73*	·	?	·	?	?
CCC(CO)Oc1cc(NCc2ccc(C(C)(C)C)cc2)c2ncn(C(C)C)c2c1 (centres undefined)	18	·	13µM*	7.9µM*	?	·
COC(=O)C(C)Sc1nc2c([nH]c3ccccc32)c(=O)n1-c1ccc(OC)cc1 (centres undefined)	20	·	4%	·	-2%	-14%[46.1 µM]
COc1ccc(CCNC(=O)c2cc(Sc3cccc(Cl)c3)nc3ccccc23)cc1OC	-84*	·	-30%	·	-25%	?
COc1ccccc1C(=O)Nc1cccc(C(=O)OCc2cc(=O)n3nc(C4CC4)sc3n2)c1	31	·	?	·	-14%	?
O=C(Nc1cc(Cl)ccc1Cl)c1cc([N+](=O)[O-])cc(Br)c1O	·	·	-9%	·	-22%	·
SMILES	HCMV antiviral	Marburg entry inh	VACV mCherry inh	HCV inh	VACV Venus inh	LASV entry inh
Cc1cc(C)cc(NS(=O)(=O)c2ccc3c(c2)c(=O)n(C)c(=O)n3C)c1	?	?	5.6µM*	6.3µM*	5µM*	?
O=C(NCCc1ccc(Cl)cc1)C1CCN(C(=O)c2sccc2-n2cccc2)CC1	-8	?	-21%	8.9µM*	-27%	-23%
CC(=O)N(CCC(c1ccco1)C(C)C)Cc1ccc(Cl)cc1 (centres undefined)	-36	-25%[46.1 µM]	-11%	7%	-6%	10µM*
OC(CNCCC1C=Nc2ccccc21)Cn1c2ccc(Cl)cc2c2cc(Cl)ccc21 (centres undefined)	-39	?	20µM*	?	?	?
COc1ccc2c3c(n(C)c2c1)[C@@H](CO)N(C(=O)c1cnccn1)CC31CN(C(C)=O)C1	2	·	·	·	·	·
O=C(Nc1cccc(C(=O)OCc2cc(=O)n3nc(C4CC4)sc3n2)c1)c1cccc(F)c1	3	·	-12%	·	-5%	4%[46.1 µM]
CCc1cccc(NC(=O)c2cc3c(=O)n(Cc4ccccc4)ccc3nc2C)c1	-1	·	-7%	·	-17%	-18%[46.1 µM]
Cc1nc2ccccn2c1C(=O)/C=C/c1cccc([N+](=O)[O-])c1	-101*	·	·	13%	·	·
COc1cccc(N2CCN(S(=O)(=O)c3ccc4[nH]c5c(c4c3)CCCC5)CC2)c1	-17	·	-11%	·	-12%	-21%[46.1 µM]
COc1ccc(NC(=O)C(c2ccccc2)n2c(=O)c(-c3ccco3)nc3ccccc32)cc1 (centres undefined)	48	·	-16%	·	-14%	·
CCOC(=O)c1scc(-c2ccccc2)c1S(=O)(=O)Nc1ccccc1OC	-11	·	-7%	·	-6%	9%[46.1 µM]
Cc1ccc(-n2c(C)cc(C(=O)C(=O)Nc3ccccc3)c2C)c(C)c1	?	-2%[46.1 µM]	-7%	·	-10%	-14%[46.1 µM]
Cc1ccc(-n2c(SCc3nc(-c4ccc(Cl)cc4)no3)nnc2-c2ccncc2)cc1	-23	?	-7%	·	2%	-18%[46.1 µM]
O=C(Nc1nc2ccccc2s1)c1cnccn1	126	6.5µM*	-13%	-12%	-15%	?
c1ccc2c(c1)ccn2-n1ccc2ccccc21	·	·	?	·	-30%	·
CCOc1ccc2nc(N3CCCC(C(=O)NCCc4ccc(C)cc4)C3)sc2c1 (centres undefined)	3	3%[46.1 µM]	-8%	·	-13%	·
CCN(CC)CCCNCC(=O)Nc1ccc2c(c1)CCC2	19	·	i	10µM*	-4%	·
O=C(NNC1=Nc2cccc3cccc1c23)c1ccc(Br)cc1	-62*	?	?	?	10%	-16%[46.1 µM]
O=[N+]([O-])c1ccc(C[n+]2ccccc2)cc1	-5	·	-3%	-22%	-17%	·
CC1Cc2cc(S(=O)(=O)N3CCC(C(=O)Nc4ccccn4)CC3)ccc2N1C(=O)C1CCC1 (centres undefined)	-73*	?	-23%	7.9µM*	-28%	?
COCCNC(=O)c1cn(C2CCN(C3CCCC3)CC2)nn1	·	·	-6%	·	4%	·
